This is an account of results in PubChem BioAssay (NCATS).

Results filed as inconclusive are left out. Where a call stands in place of a potency, no number is given. Activity calls are given as the source filed them. Unless noted, the call rests on the fitted dose curve.

Sequence of Androgen receptor (Homo sapiens) (P10275 whole entry, looked up): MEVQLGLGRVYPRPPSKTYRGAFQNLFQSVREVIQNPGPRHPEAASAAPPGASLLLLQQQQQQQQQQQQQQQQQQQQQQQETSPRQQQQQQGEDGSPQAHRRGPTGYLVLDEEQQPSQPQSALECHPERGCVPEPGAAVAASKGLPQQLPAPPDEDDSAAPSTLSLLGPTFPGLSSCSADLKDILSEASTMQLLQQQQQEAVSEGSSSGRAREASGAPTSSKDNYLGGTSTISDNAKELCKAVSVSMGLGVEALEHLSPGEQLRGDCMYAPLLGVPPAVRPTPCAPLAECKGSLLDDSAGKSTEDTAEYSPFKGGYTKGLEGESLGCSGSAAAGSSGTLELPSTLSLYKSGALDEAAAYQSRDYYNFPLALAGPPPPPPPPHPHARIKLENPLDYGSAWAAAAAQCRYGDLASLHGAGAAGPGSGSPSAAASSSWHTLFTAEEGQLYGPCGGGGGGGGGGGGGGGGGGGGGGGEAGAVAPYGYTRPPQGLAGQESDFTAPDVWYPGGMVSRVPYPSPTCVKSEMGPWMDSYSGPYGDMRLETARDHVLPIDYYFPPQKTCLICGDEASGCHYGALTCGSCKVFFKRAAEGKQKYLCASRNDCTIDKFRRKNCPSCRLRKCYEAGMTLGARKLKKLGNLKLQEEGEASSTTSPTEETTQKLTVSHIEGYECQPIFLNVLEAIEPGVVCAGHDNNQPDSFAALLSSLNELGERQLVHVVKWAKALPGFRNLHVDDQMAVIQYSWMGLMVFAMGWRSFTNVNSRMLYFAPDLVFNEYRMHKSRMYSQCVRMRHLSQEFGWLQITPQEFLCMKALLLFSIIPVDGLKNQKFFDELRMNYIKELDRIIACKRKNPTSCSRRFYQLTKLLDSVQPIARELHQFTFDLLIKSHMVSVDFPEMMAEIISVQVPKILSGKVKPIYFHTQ
Sequence of Estrogen receptor (Homo sapiens) (P03372 whole entry, looked up): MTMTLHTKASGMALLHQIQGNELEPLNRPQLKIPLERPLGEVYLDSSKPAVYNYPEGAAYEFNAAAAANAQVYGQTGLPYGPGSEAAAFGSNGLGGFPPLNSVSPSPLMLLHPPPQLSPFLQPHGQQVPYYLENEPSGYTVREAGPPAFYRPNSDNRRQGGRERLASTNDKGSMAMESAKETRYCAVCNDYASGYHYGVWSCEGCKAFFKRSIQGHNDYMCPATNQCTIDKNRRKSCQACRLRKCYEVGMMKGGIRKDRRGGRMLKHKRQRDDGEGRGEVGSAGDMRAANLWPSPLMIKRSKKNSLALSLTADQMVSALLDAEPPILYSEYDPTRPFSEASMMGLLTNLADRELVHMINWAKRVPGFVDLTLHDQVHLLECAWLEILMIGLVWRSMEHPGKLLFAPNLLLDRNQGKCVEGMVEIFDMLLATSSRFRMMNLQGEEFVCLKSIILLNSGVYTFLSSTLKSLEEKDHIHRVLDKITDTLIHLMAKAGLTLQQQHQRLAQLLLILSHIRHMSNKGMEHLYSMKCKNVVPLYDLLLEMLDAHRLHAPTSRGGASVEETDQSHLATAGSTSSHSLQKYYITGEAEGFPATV

The first assay deals with Estrogen receptor (Homo sapiens) (UniProt P03372). Kind of assay: qHTS assay for small molecule agonists of estrogen receptor alpha signaling (AID 588514). Further: nearly all actives have a fitted effect of over 70% in size. The following applies: ER-alpha-UAS-bla HEK293, beta-lactamase ratio, 18 h; series mostly up to 76.8 µM. Put shortly:
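Read-out: CCF4 fluorescence from a beta-lactamase reporter in ER-alpha-UAS-bla HEK 293 cells after 18 hrs of compound exposure at 37 C. Normalized to 20 nM 17-beta-estradiol (100%) and DMSO (0%).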
On the technique in general: In qHTS, concentration-response curves come from the screen itself.
For `Cc1cc(C)cc(N)c1`, the Potency result was “inactive”. Same read-out and setting: in the case of `Cc1ccc(C)cc1` it was “inactive”; in that of `c1ccc2c(c1)ccc1ncccc12`, “inactive”; in that of `O=C(O)CCSSCCC(=O)O`, “inactive”.

`CC(CCl)OC(C)CCl` (stereo not given): the Potency entry is “inactive”.

On to `CCCC(Cl)CCCC(Cl)CCC(Cl)CCC(Cl)CCC(Cl)CCCC(Cl)CCC` (stereo not given), for which the Potency entry is “inactive”. For the compound `CC(=O)Nc1ccc(N)cc1`, the Potency entry is “inactive”. With `Nc1cc(S(=O)(=O)O)ccc1O`, the Potency entry is “inactive”.

In the case of `Nc1cccc(S(=O)(=O)O)c1`, the Potency result was “inactive”. Same read-out and setting: in the case of `Cc1ccc2oc(=O)ccc2c1` it was “inactive”; in that of `NC(=O)c1cccc([N+](=O)[O-])c1`, “inactive”.

On to `Nc1ccc(Cl)cc1[N+](=O)[O-]`, for which the Potency result was “inactive”. On the same count and under the same terms, in the case of `Nc1cccc([N+](=O)[O-])c1` it was “inactive”; in that of `Oc1c(Cl)ccc(Cl)c1Cl`, “inactive”; in that of `C[C@@H]1CC2(OC3C[C@@]4(C)C5=CC[C@H]6C(C)(C)C(O[C@@H]7OC[C@@H](O)[C@H](O)[C@H]7O)CC[C@@]67C[C@@]57CC[C@]4(C)C31)OC(O)C1(C)OC21` (stereo not given in full), “inactive”.

As for `Cc1ccc(N(C)C)cc1`, the Potency result is “inactive”. Same read-out and setting: in the case of `C1COC1` it was “inactive”; in that of `O=C1CCCCC1`, “inactive”.

On to `Cc1cccc([N+](=O)[O-])c1C(=O)O`, for which the Potency result was “inactive”. Same read-out and setting: in the case of `BrC(Br)C(Br)Br` it was “inactive”. On the same count and under the same terms, in the case of `c1ccsc1` it was “inactive”; in that of `ClCCl`, “inactive”.

For `Nc1ccc(F)cc1F`, the Potency result was “inactive”. As to `CCC(C)(C)C(=O)O`, the Potency entry was “inactive”. Take `CC(N)CN` (stereo not given): the Potency entry was “inactive”. Still for that read-out and setting: in the case of `COc1ccc(OC)cc1` it was “inactive”. In the case of `C1CCC2OC2C1` (stereo not given), the Potency entry was “inactive”. On the same count and under the same terms, in the case of `Cc1ccc2cccnc2c1` it was “inactive”. Regarding `CCOc1cc(OCC)c(C(C)=O)cc1OCC`, the Potency entry was “inactive”. `CCN(Cc1ccccc1)c1ccccc1`: the Potency entry was “inactive”.

With `O=C1NC(=O)c2cc([N+](=O)[O-])ccc21`, the Potency entry was “inactive”. For `CC(C)=C1CCC(C)CC1=O` (stereo not given), the Potency result is “inactive”.

For the compound `CNC(=O)N(c1ccccc1)c1ccccc1`, the Potency result is “inactive”. As for `OCCO`, the Potency entry was “inactive”. For `CC(C)(O)CCC(C)(C)O`, the Potency entry is “inactive”. Regarding `Cc1cccc(C(=O)O)c1`, the Potency result was “inactive”. The same measure, in the same setting: in the case of `C/C(C=O)=C/c1ccccc1` it was “inactive”; in that of `Cc1cccc(C)c1O`, “inactive”. `CC(C)c1ccccc1`: the Potency result is “inactive”.

The target of another assay is Androgen receptor (Homo sapiens) (UniProt P10275). Kind of assay: qHTS assay for small molecule agonists of androgen receptor signaling (AID 588515; active means well fitted curve in the direction sought with a large enough effect in the signal ratio, with a control signal flat; the % refers to the signal ratio). To be noted: AR-UAS-bla HEK293, beta-lactamase ratio, agonist 16 h; stronger effect = higher value. Put shortly:
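Stimulation of an AR-responsive β-lactamase reporter in GripTite HEK293 cells was measured after 16 h compound exposure at 37 °C, via CCF4 fluorescence after 2 h RT. EC50 from Hill fits, normalized to R1881 at 30 nM.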
For the compound `Cc1cc(C)cc(N)c1`, the activation is 2.27% (inactive). For `Cc1ccc(C)cc1`, the activation was 10.6% (inactive).

On to `c1ccc2c(c1)ccc1ncccc12`, for which the activation is 7.08% (inactive). On the same count and under the same terms, in the case of `O=C(O)CCSSCCC(=O)O` it was -2.34% (inactive). On the same count and under the same terms, in the case of `CCCC(Cl)CCCC(Cl)CCC(Cl)CCC(Cl)CCC(Cl)CCCC(Cl)CCC` (stereo not given) it was -5.75% (inactive). Take `CC(=O)Nc1ccc(N)cc1`: the activation was -10.4% (inactive). On the same count and under the same terms, in the case of `Nc1cc(S(=O)(=O)O)ccc1O` it was 14.7% (inactive). On the same count and under the same terms, in the case of `Nc1cccc(S(=O)(=O)O)c1` it was 6.82% (inactive). With `NC(=O)c1cccc([N+](=O)[O-])c1`, the activation is 2.01% (inactive). The same measure, in the same setting: in the case of `Nc1ccc(Cl)cc1[N+](=O)[O-]` it was 7.43% (inactive); in that of `Nc1cccc([N+](=O)[O-])c1`, -5.67% (inactive).

Take `C[C@@H]1CC2(OC3C[C@@]4(C)C5=CC[C@H]6C(C)(C)C(O[C@@H]7OC[C@@H](O)[C@H](O)[C@H]7O)CC[C@@]67C[C@@]57CC[C@]4(C)C31)OC(O)C1(C)OC21` (stereo not given in full): the activation was -11% (inactive). `Cc1ccc(N(C)C)cc1`: the activation is 15.4% (inactive). Take `C1COC1`: the activation was -10.3% (inactive). Still for that read-out and setting: in the case of `O=C1CCCCC1` it was 14.6% (inactive). For the compound `BrC(Br)C(Br)Br`, the activation was 2.87% (inactive). The same measure, in the same setting: in the case of `c1ccsc1` it was -6.67% (inactive); in that of `ClCCl`, 2.05% (inactive); in that of `Nc1ccc(F)cc1F`, 18.9% (inactive).

As for `CCC(C)(C)C(=O)O`, the activation is -5.44% (inactive).

As to `C1CCC2OC2C1` (stereo not given), the activation was -3.32% (inactive). In the case of `Cc1ccc2cccnc2c1`, the activation is 14.8% (inactive). Still for that read-out and setting: in the case of `CCOc1cc(OCC)c(C(C)=O)cc1OCC` it was -14.7% (inactive). Same read-out and setting: in the case of `CCN(Cc1ccccc1)c1ccccc1` it was 11.1% (inactive).

Turning to `O=C1NC(=O)c2cc([N+](=O)[O-])ccc21`, the activation is -13.5% (inactive).

Consider `CNC(=O)N(c1ccccc1)c1ccccc1`, for which the activation is -11.4% (inactive). Take `OCCO`: the activation is -10.8% (inactive).

Consider `CC(C)(O)CCC(C)(C)O`, for which the activation was -1.56% (inactive). Same read-out and setting: in the case of `Cc1cccc(C(=O)O)c1` it was -5.05% (inactive); in that of `Cc1cccc(C)c1O`, -2.64% (inactive).

Regarding `CC(C)c1ccccc1`, the activation is -0.119% (inactive).
